Results as given in PubChem BioAssay (Tox21).
Results filed as inconclusive are left out. Where a call stands in place of a potency, no number is given. Values without a mark were called inactive. Calls of active or inactive are those of the source. Calls come from the whole dose curve.

These compounds were tested against Beta-2 adrenergic receptor (Homo sapiens) (UniProt P07550) (assay: Adrenergic beta2 receptor (ADRB2) small molecule antagonists, cell-based qHTS assay (AID 1963592; note: nearly all actives have a fitted effect of over 50% in size)). Conditions: CHO-ADRB2 cells, isoproterenol-stimulated cAMP HTRF ratio, 0.5 h; series mostly up to 92.4 µM.
Sequence of Beta-2 adrenergic receptor (Homo sapiens) (P07550 whole entry, looked up): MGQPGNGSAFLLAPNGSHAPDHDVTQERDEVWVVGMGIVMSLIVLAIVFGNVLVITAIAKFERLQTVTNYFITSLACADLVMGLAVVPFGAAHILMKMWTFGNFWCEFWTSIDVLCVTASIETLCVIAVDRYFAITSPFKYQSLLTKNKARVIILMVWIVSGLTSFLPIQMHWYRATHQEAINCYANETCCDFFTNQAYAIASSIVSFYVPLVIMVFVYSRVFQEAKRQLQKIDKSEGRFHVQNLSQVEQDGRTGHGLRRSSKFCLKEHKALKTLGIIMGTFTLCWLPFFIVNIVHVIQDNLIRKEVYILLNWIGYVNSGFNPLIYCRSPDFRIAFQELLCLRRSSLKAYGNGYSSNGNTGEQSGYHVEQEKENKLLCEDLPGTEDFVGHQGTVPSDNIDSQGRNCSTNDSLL
Excerpt: U.S. Tox21 Program National Center for Advancing Translational Sciences [NCATS] Division of Preclinical Innovation [DPI] U.S. Environmental Protection Agency [EPA] National Institutes of Environmental Health Sciences [NIEHS] National Toxicology Program [NTP] U.S. Food and Drug Administration [FDA] Tox21 Assay Overview: Beta adrenergic receptors (Beta-ARs) belong to the G-protein coupled receptor (GPCR) superfamily, includes three subtypes - beta1, beta2, and beta3. Beta1-AR is the predominant receptor subtype expressed in the heart, and beta2-AR is expressed in the kidney, lung, blood vessel and in the heart, and beta3 is found in the adipocytes. Beta1 and 2 ARs couple to Gs protein and elevate cyclic adenosine mono phosphate (cAMP), which activates protein kinase A and leads to the downstream signaling responsible for the physiological actions. Beta-AR agonists or antagonists are the most prescribed therapeutic agents for heart failure and asthma, and these were one of the first target receptors for the rational drug design. Tox21 10K compound library was screened using the cAMP-Gs dynamic assay (Cisbio Bioassays, Shelton, CT) to identify agonists/antagonists of the Gs-coupled human adrenergic, beta2 receptor (ADRB2) in the CHO-ADRB2 cell line (Codex BioSolutions, Inc. Gaithersburg, MD), which stably over-expresses ADRB2. The principle of cAMP-Gs dynamic assay is based on HTRF technology, which facilitates the fluorescence resonance energy transfer (FRET) between donor Europium cryptate and acceptor d2-labeled cAMP. The cAMP generated within cells competes with the red acceptor, d2-labled cAMP, for binding to the monoclonal anti-cAMP-cryptate (Europium donor). An increase in intracellular cAMP leads to the disruption of FRET signal, and the signal is inversely proportional to the cAMP concentration. Propranolol HCl (Sigma-Aldrich, St. Louis, MO) was used as a positive control in the screening.
Tox21 Assay Protocol Summary: CHO-ADRB2 cells were dispensed at 1,000/well in 4uL assay medium into white/solid 1536-well plates (Greiner Bio-One North America Inc., Monroe, NC) using a Multidrop Combi dispenser (ThermoFisher Scientific, Waltham, MA). The assay plates were incubated at 37C and 5% CO2 for an overnight (18-20hr). Then positive control and test compounds dissolved in DMSO were transferred to the assay plates at 23nL using a Pintool station (Wako, San Diego, CA). Following the compound and positive control transfer, 1uL agonist-stimulation mix containing 1nM Isoproterenol HCl, 100uM IBMX and 25uM Ro-20-1724 was added to each well of the assay plates using BioRAPTR Flying Reagent Dispenser (FRD, Beckman Coulter, Brea, CA). The assay plates were incubated at room temperature for 0.5hr. Then 2.5ul each d2-labled cAMP and anti-cAMP-cryptate solutions were added separately to each well of the assay plates using an FRD and the assay plates were incubated at room temperature for 1hr. The fluorescence signal was measured at two different wavelengths (665nm and 615nm) using an Envision plate reader (Perkin Elmer, Shelton, CT). Data were expressed as the ratio of 665 nm/615 nm.
Potency is the fitted concentration of half-maximal effect.

**Q.** For `C[C@H]1c2cccc(O)c2C(O)=C2C(=O)[C@]3(O)C(O)=C(C(N)=O)C(=O)[C@@H](N(C)C)[C@@H]3[C@@H](O)[C@@H]21`, which Potency is on record?
**A.** inactive

**Q.** For `CCC(C)[O-].CCC(C)[O-].CCOC(=O)/C=C(/C)[O-].[Al+3]`, which Potency is on record?
**A.** inactive

**Q.** How did the Potency turn out when `C[C@H](CS)C(=O)N1CCC[C@H]1C(=O)O` was run?
**A.** inactive

**Q.** `CCCCCC(CO)CCC` (stereo not given) was tested. Which Potency did it give?
**A.** inactive

**Q.** `O=C1NCC2(CCN(CCc3ccccc3)CC2)O1` was tested. Which Potency did it give?
**A.** inactive

**Q.** `OCCCS` was tested. Which Potency did it give?
**A.** inactive

**Q.** With `CCN(CC)C(=O)c1cc(S(=O)(=O)Cc2ccccc2)c(N2CCC(c3ccccc3)CC2)cc1N(CC)CCN(C)C` as the compound, how does the Potency read?
**A.** 24.1 µM (active)

**Q.** Which Potency does the source give for `Cc1ccc(-c2ncc(Cl)cc2-c2ccc(S(C)(=O)=O)cc2)cn1` here?
**A.** inactive

**Q.** How did the Potency turn out when `CSc1ccc(Oc2ccc(S(N)(=O)=O)cc2CN(C)C)cc1C` was run?
**A.** inactive

**Q.** `CC(C)=CCCC(C)CCOC=O` (stereo not given) was tested. Which Potency did it give?
**A.** inactive

**Q.** `O=C1CCCCC1C1CCCCC1` (stereo not given) was tested. Which Potency did it give?
**A.** inactive

**Q.** How did the Potency turn out when `O=C1CCC/C=C\CCCCCCCCCC1` was run?
**A.** inactive

**Q.** For `c1ccc(CN(Cc2ccccc2)Cc2ccccc2)cc1`, which Potency is on record?
**A.** inactive

**Q.** How did the Potency turn out when `Brc1ccccc1-c1ccccc1` was run?
**A.** inactive

**Q.** For `[Ca+2]`, which Potency is on record?
**A.** inactive

**Q.** With `C=CC(=O)[O-].C=CC(=O)[O-].[Zn+2]` as the compound, how does the Potency read?
**A.** inactive

**Q.** Which Potency does the source give for `COc1ccc2c(c1)c1c3n2CCN(C)C3=NCC1` here?
**A.** inactive

**Q.** How did the Potency turn out when `CCCCCSCCCCC` was run?
**A.** inactive

**Q.** With `OCCCCCCCCCCCCBr` as the compound, how does the Potency read?
**A.** inactive

**Q.** `CC1=C(O)C(=O)CO1` was tested. Which Potency did it give?
**A.** inactive

**Q.** How did the Potency turn out when `CCCCC(=O)O[C@]1(C(=O)CO)[C@@H](C)C[C@H]2[C@@H]3CCC4=CC(=O)C=C[C@]4(C)[C@@]3(F)[C@@H](O)C[C@@]21C` was run?
**A.** inactive

**Q.** Which Potency does the source give for `COP(=O)(O)OP(=O)(O)OC` here?
**A.** inactive

**Q.** How did the activity change, negative = inhibition turn out when `O=C(O)CN(CCOCCOCCN(CC(=O)O)CC(=O)O)CC(=O)O` was run?
**A.** 0.881% [at 0.349 µM]

**Q.** With `CC/C=C\C/C=C\C/C=C\CCCCCCCC(=O)OC` as the compound, how does the Potency read?
**A.** inactive

**Q.** With `COCCOC(=O)CC#N` as the compound, how does the Potency read?
**A.** inactive

**Q.** How did the Potency turn out when `CC(C)CCCC(C)CC=O` (stereo not given) was run?
**A.** inactive

**Q.** For `COC(=O)c1cc(Cl)ccc1[N+](=O)[O-]`, which Potency is on record?
**A.** inactive

**Q.** With `CC/C=C\CCCCCO` as the compound, how does the Potency read?
**A.** inactive

**Q.** Which Potency does the source give for `Cc1[nH]cnc1C[C@H]1CCc2c(C)c3ccccc3n2C1=O` here?
**A.** 23.7 µM (active)

**Q.** Which Potency does the source give for `c1ccc(Cc2ccccc2)cc1` here?
**A.** inactive

**Q.** With `Brc1c(NC2=NCCN2)ccc2nccnc12` as the compound, how does the Potency read?
**A.** inactive

**Q.** `CC(C)(C)NC(=O)[C@@H]1C[C@@H]2CCCC[C@@H]2CN1C[C@@H](O)[C@H](Cc1ccccc1)NC(=O)[C@H](CC(N)=O)NC(=O)c1ccc2ccccc2n1` was tested. Which Potency did it give?
**A.** inactive

**Q.** How did the Potency turn out when `CC(=O)N1CCN(c2ccc(OC[C@H]3CO[C@](Cn4ccnc4)(c4ccc(Cl)cc4Cl)O3)cc2)CC1` was run?
**A.** inactive

**Q.** `CC1(COc2ccc(CC3SC(=O)NC3=O)cc2)CCCCC1` (stereo not given) was tested. Which Potency did it give?
**A.** inactive

**Q.** For `CC(CC=O)CCCC(C)(C)O` (stereo not given), which Potency is on record?
**A.** inactive

**Q.** With `C=CC(=O)OCC(C)OCC(C)OCC(C)OC(=O)C=C` (stereo not given) as the compound, how does the Potency read?
**A.** inactive

**Q.** For `CC1CN(c2cc3c(cc2F)c(=O)c(C(=O)O)cn3-c2ccc(F)cc2F)CCN1` (stereo not given), which activity change, negative = inhibition is on record?
**A.** 4.5% [at 8.39 µM]

**Q.** Which Potency does the source give for `OC/C(Br)=C(\Br)CO` here?
**A.** inactive

**Q.** `CCCCOCCOCCOCCOCCO` was tested. Which Potency did it give?
**A.** inactive

**Q.** With `CC(=O)OCC(=O)[C@@]12OC(C)(C)O[C@@H]1C[C@H]1[C@@H]3C[C@H](F)C4=CC(=O)C=C[C@]4(C)[C@@]3(F)[C@@H](O)C[C@@]12C` as the compound, how does the Potency read?
**A.** inactive
